Of roughly 6,500 targets only a part is listed; those with a hit were picked by preference. About 2% of all pairs of compound and target were hits. A number with no mark means an inactive call.
compound: COC(=O)C#Cc1ccccc1 [methyl 3-phenylpropiolate]; test: log2 ratio of iodoacetamide-alkyne labeling of the cysteine site, DMSO over compound (competition); higher = stronger covalent engagement of the cysteine by the compound, active = 1 or more; settings: 500 µM; treatment time 1 h; system: HEK293T cell lysate
In short: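 Reporter intensities give each cysteine's log2 competition ratio as the mean of control channels over the mean of compound channels. The samples were HEK293T lysate (2 mg/mL) given vehicle or electrophile (500 µM, 1 h, ambient temperature), then iodoacetamide alkyne (1 h), followed by click coupling to sCIP-TMT reagents, pooling, trypsin digestion overnight at 37 °C, streptavidin enrichment, acid elution, Orbitrap Eclipse LC-MS/MS with FAIMS and FragPipe quantification. Duplicate channels and three replicates were run, and cysteines quantified in only one replicate were discarded.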

UniProt Q13418, sequence (Q13418 whole entry, looked up): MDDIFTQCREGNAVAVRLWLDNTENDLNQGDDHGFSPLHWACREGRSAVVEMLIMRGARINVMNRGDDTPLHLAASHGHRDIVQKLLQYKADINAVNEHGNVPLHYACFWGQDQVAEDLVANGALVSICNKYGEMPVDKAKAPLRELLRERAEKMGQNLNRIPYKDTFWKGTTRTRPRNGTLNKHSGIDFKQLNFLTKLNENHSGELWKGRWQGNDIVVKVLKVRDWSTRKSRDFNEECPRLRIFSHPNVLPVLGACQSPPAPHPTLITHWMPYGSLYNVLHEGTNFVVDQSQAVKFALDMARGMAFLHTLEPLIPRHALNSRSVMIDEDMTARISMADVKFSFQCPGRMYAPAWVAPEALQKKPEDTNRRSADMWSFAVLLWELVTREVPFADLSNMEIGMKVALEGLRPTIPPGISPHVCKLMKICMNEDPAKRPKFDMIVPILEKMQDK
UniProt Q14566, sequence (Q14566 whole entry, looked up): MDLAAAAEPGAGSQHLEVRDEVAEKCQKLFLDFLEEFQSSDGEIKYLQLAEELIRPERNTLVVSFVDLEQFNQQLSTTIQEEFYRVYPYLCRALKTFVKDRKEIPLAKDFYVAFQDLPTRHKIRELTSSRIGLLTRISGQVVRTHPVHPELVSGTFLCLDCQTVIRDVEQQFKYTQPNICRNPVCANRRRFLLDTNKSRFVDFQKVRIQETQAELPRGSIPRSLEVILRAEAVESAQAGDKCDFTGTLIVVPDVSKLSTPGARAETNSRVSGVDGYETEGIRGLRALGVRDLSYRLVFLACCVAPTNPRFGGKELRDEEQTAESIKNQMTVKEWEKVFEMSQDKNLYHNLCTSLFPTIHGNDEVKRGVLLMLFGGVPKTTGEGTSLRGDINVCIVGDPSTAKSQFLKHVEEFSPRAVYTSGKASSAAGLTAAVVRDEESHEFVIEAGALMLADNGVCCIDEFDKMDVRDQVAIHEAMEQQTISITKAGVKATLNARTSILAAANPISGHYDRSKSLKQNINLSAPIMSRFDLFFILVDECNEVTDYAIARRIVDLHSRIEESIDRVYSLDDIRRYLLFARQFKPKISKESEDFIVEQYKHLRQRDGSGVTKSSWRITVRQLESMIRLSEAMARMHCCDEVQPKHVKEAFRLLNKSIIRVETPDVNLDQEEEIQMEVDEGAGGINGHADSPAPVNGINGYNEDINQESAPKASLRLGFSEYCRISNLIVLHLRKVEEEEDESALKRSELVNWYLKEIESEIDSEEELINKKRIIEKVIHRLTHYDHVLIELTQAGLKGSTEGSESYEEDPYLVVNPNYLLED
UniProt Q03252, sequence (Q03252 whole entry): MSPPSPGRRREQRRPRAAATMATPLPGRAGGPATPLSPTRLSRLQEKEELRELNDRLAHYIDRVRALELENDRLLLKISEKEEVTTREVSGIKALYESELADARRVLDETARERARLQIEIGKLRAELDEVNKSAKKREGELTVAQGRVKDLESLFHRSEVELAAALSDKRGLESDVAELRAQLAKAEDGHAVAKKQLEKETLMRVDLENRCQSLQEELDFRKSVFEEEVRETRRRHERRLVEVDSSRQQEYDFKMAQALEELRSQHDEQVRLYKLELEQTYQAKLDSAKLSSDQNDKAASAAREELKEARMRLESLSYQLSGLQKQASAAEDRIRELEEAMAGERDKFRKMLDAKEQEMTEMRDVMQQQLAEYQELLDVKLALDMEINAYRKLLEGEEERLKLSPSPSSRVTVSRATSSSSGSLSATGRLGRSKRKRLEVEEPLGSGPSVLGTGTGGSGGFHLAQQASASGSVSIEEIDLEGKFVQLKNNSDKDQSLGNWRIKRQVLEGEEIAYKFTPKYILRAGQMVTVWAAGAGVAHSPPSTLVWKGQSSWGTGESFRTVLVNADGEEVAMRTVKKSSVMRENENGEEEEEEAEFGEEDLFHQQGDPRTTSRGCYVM
UniProt Q15181, sequence (Q15181 whole entry, looked up): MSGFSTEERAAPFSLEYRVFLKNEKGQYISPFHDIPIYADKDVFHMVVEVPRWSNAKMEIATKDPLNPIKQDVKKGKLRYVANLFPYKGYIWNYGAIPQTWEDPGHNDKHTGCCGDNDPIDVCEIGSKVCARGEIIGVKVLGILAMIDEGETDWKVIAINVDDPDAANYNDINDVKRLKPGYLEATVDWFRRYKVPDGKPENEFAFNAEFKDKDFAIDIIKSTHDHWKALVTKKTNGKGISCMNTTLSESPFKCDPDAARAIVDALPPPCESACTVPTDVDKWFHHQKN
UniProt P78417, sequence (P78417 whole entry, looked up): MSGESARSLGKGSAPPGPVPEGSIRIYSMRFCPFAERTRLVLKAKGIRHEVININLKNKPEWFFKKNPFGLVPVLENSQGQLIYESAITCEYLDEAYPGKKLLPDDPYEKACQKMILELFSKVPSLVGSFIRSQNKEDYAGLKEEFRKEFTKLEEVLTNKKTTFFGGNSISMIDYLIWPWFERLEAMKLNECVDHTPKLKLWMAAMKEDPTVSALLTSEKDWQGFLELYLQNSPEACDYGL
UniProt Q00796, sequence (Q00796 whole entry, looked up): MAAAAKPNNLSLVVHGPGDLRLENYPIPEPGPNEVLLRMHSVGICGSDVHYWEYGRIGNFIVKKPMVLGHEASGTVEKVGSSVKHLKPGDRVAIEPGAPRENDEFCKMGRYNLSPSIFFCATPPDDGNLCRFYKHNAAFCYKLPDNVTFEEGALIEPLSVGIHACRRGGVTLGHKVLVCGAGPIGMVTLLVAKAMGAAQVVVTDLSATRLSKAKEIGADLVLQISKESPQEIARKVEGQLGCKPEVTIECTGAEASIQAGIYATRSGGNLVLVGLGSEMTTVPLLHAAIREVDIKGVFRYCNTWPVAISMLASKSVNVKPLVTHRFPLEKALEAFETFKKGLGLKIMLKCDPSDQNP
UniProt P62993, sequence (P62993 whole entry, looked up): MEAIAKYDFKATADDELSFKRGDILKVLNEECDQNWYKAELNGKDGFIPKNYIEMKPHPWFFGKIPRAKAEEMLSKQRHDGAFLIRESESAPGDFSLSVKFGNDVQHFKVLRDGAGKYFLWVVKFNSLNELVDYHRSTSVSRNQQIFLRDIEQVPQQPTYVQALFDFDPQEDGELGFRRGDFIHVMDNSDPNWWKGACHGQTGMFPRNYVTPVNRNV
UniProt Q5JTD0, sequence (Q5JTD0 whole entry, looked up): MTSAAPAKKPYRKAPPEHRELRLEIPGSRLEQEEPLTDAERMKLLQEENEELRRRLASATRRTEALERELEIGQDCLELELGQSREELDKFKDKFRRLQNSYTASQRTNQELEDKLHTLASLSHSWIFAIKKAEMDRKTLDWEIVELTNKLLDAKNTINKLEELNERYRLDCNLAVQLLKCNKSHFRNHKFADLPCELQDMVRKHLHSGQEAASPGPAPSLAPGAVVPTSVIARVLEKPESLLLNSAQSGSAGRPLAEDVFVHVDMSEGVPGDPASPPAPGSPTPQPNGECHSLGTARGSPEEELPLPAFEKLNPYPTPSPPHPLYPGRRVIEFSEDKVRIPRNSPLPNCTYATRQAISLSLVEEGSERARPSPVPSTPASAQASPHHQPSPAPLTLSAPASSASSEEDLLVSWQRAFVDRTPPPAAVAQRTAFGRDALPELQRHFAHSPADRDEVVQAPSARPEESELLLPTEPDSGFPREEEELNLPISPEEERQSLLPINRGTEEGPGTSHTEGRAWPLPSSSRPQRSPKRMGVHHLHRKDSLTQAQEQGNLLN
UniProt P57678, sequence (P57678 whole entry, looked up): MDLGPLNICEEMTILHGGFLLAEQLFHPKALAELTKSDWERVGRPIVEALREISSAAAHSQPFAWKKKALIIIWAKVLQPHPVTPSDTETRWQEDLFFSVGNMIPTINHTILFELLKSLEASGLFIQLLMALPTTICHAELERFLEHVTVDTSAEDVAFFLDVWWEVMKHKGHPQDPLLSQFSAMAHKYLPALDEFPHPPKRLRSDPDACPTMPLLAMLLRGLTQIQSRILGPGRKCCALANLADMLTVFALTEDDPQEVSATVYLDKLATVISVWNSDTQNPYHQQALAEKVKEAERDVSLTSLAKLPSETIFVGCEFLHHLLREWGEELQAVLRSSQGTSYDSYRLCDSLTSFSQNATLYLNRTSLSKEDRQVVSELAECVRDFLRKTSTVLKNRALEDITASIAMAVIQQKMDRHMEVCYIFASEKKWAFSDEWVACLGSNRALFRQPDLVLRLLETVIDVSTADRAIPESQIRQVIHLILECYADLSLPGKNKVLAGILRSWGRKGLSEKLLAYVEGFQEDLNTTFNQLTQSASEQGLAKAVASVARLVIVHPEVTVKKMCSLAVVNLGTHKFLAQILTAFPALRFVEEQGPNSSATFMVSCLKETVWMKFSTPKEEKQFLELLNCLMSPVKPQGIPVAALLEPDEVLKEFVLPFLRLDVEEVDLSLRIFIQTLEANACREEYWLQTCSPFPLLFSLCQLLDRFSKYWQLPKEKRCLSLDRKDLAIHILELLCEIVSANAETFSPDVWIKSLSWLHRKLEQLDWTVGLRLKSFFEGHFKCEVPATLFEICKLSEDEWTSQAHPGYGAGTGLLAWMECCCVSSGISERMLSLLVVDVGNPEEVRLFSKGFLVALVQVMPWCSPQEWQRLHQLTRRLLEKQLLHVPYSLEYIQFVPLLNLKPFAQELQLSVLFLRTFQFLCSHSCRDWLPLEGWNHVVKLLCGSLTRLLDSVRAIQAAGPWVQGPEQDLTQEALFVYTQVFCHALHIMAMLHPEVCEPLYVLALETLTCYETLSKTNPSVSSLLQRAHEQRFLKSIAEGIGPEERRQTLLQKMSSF
UniProt P62633, sequence (P62633 whole entry, looked up): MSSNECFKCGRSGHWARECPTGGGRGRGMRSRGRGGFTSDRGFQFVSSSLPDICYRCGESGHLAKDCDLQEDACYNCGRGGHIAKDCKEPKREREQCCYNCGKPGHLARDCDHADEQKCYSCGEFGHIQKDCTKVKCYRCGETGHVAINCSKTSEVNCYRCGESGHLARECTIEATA

| Target | log2 ratio of iodoacetamide-alkyne labeling |
| --- | --- |
| KIF14 C442 (UniProt Q15058) | 0.0677 |
| MTA1 C229 (UniProt Q13330) | 0.124 |
| CDC20 C364 (UniProt Q12834) | 1.22 (active) |
| ATP2C1 C162 (UniProt P98194) | 0.0772 |
| TRIM28 C717 (UniProt Q13263) | -0.00982 |
| ESPL1 C1369 (UniProt Q14674) | 0.218 |
| GRB2 C32 (UniProt P62993) | 0.167 |
| NUP98 C1590 (UniProt P52948) | 0.601 |
| RPL7A C174 (UniProt P62424) | -0.0802 |
| TBCE C371 (UniProt Q15813) | 0.185 |
| ACTR3 C235 (UniProt P61158) | 1.28 (active) |
| SEC23A C432 (UniProt Q15436) | 0.163 |
| TJAP1 C172 (UniProt Q5JTD0) | 0.251 |
| NSUN2 C184 (UniProt Q08J23) | -0.0329 |
| UniProt Q15365_C194 | 1.08 (active) |
| REEP5 C18 (UniProt Q00765) | 0.482 |
| HK2 C158 (UniProt P52789) | 0.246 |
| EFTUD2 C144 (UniProt Q15029) | 0.297 |

| Target | log2 ratio of iodoacetamide-alkyne labeling |
| --- | --- |
| MCM6 C242 (UniProt Q14566) | 0.192 |
| UniProt P62280_C60 | 2.21 (active) |
| UniProt P62330_C155 | 0.452 |
| ILK C422 (UniProt Q13418) | 0.358 |
| CNBP C140 (UniProt P62633) | 0.134 |
| UniProt Q5H9R7_C467 | 0.103 |
| SEC24C C433 (UniProt P53992) | 1.1 (active) |
| GEMIN4 C382 (UniProt P57678) | 0.0965 |
| SORD C45 (UniProt Q00796) | -0.0713 |
| UniProt Q02930_C80 | 1.09 (active) |
| BLM C685 (UniProt P54132) | 0.197 |
| LMNB2 C212 (UniProt Q03252) | 0.214 |
| GSTO1 C32 (UniProt P78417) | 2.51 (active) |
| PCM1 C957 (UniProt Q15154) | 2.43 (active) |
| PPA1 C114 (UniProt Q15181) | -0.223 |
| TLE1 C526 (UniProt Q04724) | 1.15 (active) |
| KIF23 C42 (UniProt Q02241) | 0.234 |
| UniProt P61163_C34 | 0.205 |
